# G9a inh: G9a (human) methyltransferase inhibition. Q96KQ7. G9a H3K9 monomethylation, AlphaScreen, 2 h. Potency, µM (series often up to 102 µM), for the others: at the top dose activity, negative = inhibition, most hits filed as inhibitors. hit rate 8.8% among 350,000; also: % is scaled to controls: 0 for no effect and ±100 for the full control effect; nearly all actives have a fitted effect of over 75% in size
#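 Enzyme 20 nM + cpd, 15 min RT; add b-H3K9 pep 500 nM / SAM 20 uM; 2 h RT; anti-H3K9me1 Ab 0.5 ug/mL + SA donor / anti-rabbit acceptor beads 20 ug/mL each, 10 min; AlphaScreen read.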
# HP1b binding inh: inhibitors of HP1-beta chromodomain binding to methylated histone tails. P83916. AlphaScreen HP1-beta / biotin-H3K9me3 peptide binding. Potency, µM (titrated, usually from 114 µM), without a hit: top-dose activity change, negative = inhibition, hits mostly inhibitors. hit rate 0.56% among 390,000; also: nearly all actives have a fitted effect of over 70% in size
#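 HP1-beta protein (50 nM final) preincubated 30 min at room temperature with biotinylated H3(1-18)K9me3 peptide (50 nM) in PBS pH 7.4, 0.01% Tween-20, then compound added for 30 min. AlphaScreen streptavidin donor/nickel chelate acceptor beads (10 ug/mL final), 30 min dark, luminescence read.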
# JMJD2A Tudor inh: blocks the human JMJD2A Tudor domain | O75164 | AlphaScreen JMJD2A-Tudor / H3K4me3 peptide binding | Potency, µM (series often up to 114 µM), without a hit: top-dose activity change, negative = inhibition, most hits filed as inhibitors | hit rate 4.4% among 390,000; also: % is scaled to controls: 0 for no effect and ±100 for the full control effect; nearly all actives have a fitted effect of over 50% in size
# BAZ2B block: blocks human BAZ2B | AlphaScreen BAZ2B-H3K14Ac peptide displacement | Potency, µM (top dose mostly 114 µM), for inactives: at the highest dose activity change, negative = inhibition, actives largely listed as inhibitors | AID 504333 | Q9UIF8 | hit rate 4.4% among 360,000; also: % is scaled to controls: 0 for no effect and ±100 for the full control effect; nearly all actives have a fitted effect of over 60% in size
#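 Complex of BAZ2B and biotin-H3K14Ac (50 nM apiece) forms over 30 min at RT, then faces library compounds up to 110 uM for another 30 min; AlphaScreen beads added, 20 min dark incubation, luminescence read.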
# Sfp inh: inhibitors of Bacillus subtilis Sfp phosphopantetheinyl transferase; Q9F4F7; Biochemical Sfp PPTase activity, qHTS; Potency, µM, without a hit: largest response in the series, negative = inhibition, hits mostly inhibitors; hit rate 3.5% among 310,000; AID 1490;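 also: the enzyme is Sfp with the accession as filed and its product quenches rhodamine fluorescence; 0% = enzyme reaction without inhibitor and -100% = no enzyme wells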
#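 Sfp 15 nM + cpd, 15 min RT; start w/ rhodamine-CoA 5 uM, BHQ-2-YbbR 12.5 uM (final); 50 mM Hepes pH 7.6, 10 mM MgCl2, 0.01% NP-40, 0.01% BSA; read 525/598 nm at 0 and 30 min.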
# TDP1 block: blocks human tyrosyl-DNA phosphodiesterase 1. hit rate 0.28% among 350,000. Q9NUW8. Potency, µM (series often up to 130 µM), for the others: at the top dose activity change, negative = inhibition, hits mostly inhibitors. recombinant TDP1, AlphaScreen DNA substrate cleavage; also: % is scaled to controls: 0 for no effect and ±100 for the full control effect; nearly all actives have a fitted effect of over 40% in size
# Target sequence (Q9NUW8 whole entry, looked up): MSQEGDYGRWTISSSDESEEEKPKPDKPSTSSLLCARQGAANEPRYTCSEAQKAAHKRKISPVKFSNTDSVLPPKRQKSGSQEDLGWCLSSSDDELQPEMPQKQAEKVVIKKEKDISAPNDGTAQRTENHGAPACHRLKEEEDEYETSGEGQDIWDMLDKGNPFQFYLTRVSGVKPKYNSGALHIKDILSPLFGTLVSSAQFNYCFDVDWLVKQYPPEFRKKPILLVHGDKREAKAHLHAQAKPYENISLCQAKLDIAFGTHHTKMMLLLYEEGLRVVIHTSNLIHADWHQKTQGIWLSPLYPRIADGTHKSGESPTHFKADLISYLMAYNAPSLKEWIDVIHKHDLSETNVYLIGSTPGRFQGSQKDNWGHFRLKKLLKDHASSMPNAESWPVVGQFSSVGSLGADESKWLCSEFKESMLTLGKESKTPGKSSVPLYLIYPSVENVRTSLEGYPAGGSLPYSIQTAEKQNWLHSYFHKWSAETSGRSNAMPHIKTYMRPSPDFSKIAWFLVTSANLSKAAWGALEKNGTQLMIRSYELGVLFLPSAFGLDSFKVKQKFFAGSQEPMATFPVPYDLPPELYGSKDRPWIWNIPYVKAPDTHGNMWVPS
#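 E. coli-derived human Tdp1, 1 nM final. Cpd preinc 15 min RT; substrate 15 nM final, 5 min RT; AS bead mix 10 ug/ml final, 10 min RT. Signal loss = tyrosine-FITC cleavage. No-enzyme wells = max signal.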
# The depositor's hits bear a star; ? = inconclusive; · = no result shown; [ ] = remark or other dose. A selection: hits, their analogues and other compounds. The true share with any hit is near 12%. Calls follow the shape of the dose curve; as a rule, active = well fitted curve in the direction sought with a large enough effect; inconclusive = small, poorly fitted or top-dose-only effect, or another doubt; inactive = no such curve, though single readings can be large; an effect the other way counts as inactive or inconclusive. Potency is read from the fitted curve at half-maximal effect.
SMILES,G9a inh,HP1b binding inh,JMJD2A Tudor inh,BAZ2B block,Sfp inh,TDP1 block
S=c1[nH]nc(C2(c3ccccc3)CCCC2)o1,-129.5%[59 µM],53.4%,-22.4%,-35.1%,-13.4%,·
COC(=O)CN1C(=O)CSc2ccc(S(=O)(=O)Nc3ccc(F)c(Cl)c3)cc21,?,38.6%,-7.6%,-0.9%,·,5.6%
C=CCn1c(SCC(=O)Nc2cc(C)ccc2OC)nnc1-c1ccco1,10.9%,26.6%,-10.4%,-1.9%,17.5%,1.0%
N#C/C(=C\c1c(Oc2ccc(Br)cc2)nc2ccccn2c1=O)c1nc2ccccc2s1,2.82µM*,20.3%,-33.0%,-9.6%,·,-3.2%
Nc1ccc(N2CCCCC2)cc1N1CCCCC1,2.51µM*,?,28.2µM*,35.5µM*,31.6µM*,10.0%
CCCCNc1nc(=S)[nH]c2cc(OC)c(OC)cc12,-3.2%[12.7 µM],15.2%,?,?,?,5.9%
O=C1CC(=O)N(Cc2cccs2)C(=O)N1,-43.8%[12.7 µM],31.9%,-20.1%,-2.9%,-21.9%,-8.7%
CSc1ccc(CCNC(=O)CCCn2nc(C)c3sc4ccccc4c3c2=O)cc1,?,24.0%,-18.2%,-1.0%,·,-8.6%
COc1ccccc1CNCC(=O)Nc1ccccc1-n1cccc1,10µM*,?,22.4µM*,50.1µM*,?,5.5%
O=C(c1cccn2c(=O)c3ccccc3nc12)N1CCN(c2ccccn2)CC1,-27.8%,30.2%,-4.3%,0.6%,24.4%,2.1%
CCOCCCNC(=S)N(Cc1ccccc1)Cc1nc2ccccc2c(=O)[nH]1,10µM*,-14.9%,-9.4%,-33.6%,?,0.0%
NC(=O)[C@@H]1[C@@H]2C(=O)N(c3ccc(F)cc3)C(=O)[C@@H]2[C@H]2C=Cc3ccccc3N21,8.91µM*,?,-33.7%,-36.4%,56.2µM*,9.6%
COc1cccc(OCc2cc(C3Nc4ccccc4C(=O)N3Cc3ccco3)ccc2OC)c1 (stereo not given),?,11.9%,-30.4%,-25.3%,14.1µM*,5.0%
CN(C)S(=O)(=O)c1ccc(C(=O)NC(=O)CSc2nnnn2C)cc1,·,33.8%,-4.1%,·,·,-0.1%
CCOC(=O)c1cnc2ccccc2c1NCc1ccco1,1.4%,40.1%,-3.7%,-0.2%,44.7µM*,7.1%
COc1cc(C)cc2oc(=O)c(CC(=O)NCCc3ccc(Cl)cc3)c(C)c12,15.9%[59 µM],51.5%,-11.8%,29.2%,·,4.9%
Nc1c(C(=O)c2ccccc2)sc2nsc(SCCN3CCOCC3)c12,·,54.5%,-19.2%,-16.5%,50.1µM*,5.0%
O=C(NC(Cc1ccccc1)c1nc2ccccc2[nH]1)C1CC(=O)N(c2ccc3c(c2)OCCO3)C1 (stereo not given),12.6µM*,34.5%,?,?,?,-6.7%
Cc1noc(C)c1C(=O)N1CCC[C@@]2(CCN(c3ccccn3)C2)C1,-2.7%[12.7 µM],·,·,·,14.3%,·
COc1cc(Nc2nn(-c3ccc(OC(F)(F)F)cc3)nc2C(C)=O)cc(OC)c1,1.7%[59 µM],36.2%,-7.9%,-2.6%,·,-2.3%
Cc1ccccc1S(=O)(=O)Cc1ccc(C(=O)NC2CC2)o1,21.2%,-21.9%,50.1µM*,-0.1%,3.0%,2.4%

# Source: PubChem
